Source: the supplement of paper PMC10849652
Of roughly 8,800 targets only a part is listed; those with a hit were picked by preference. About 0.5% of all pairs of compound and target were hits.

Assays:
Assay in all cases: log2 fold change, soluble protein after heating vs DMSO (PISA); higher = thermal stabilisation; K562 lysate, 10 uM; active = over 0.2 and 3.5 SD of the protein, either way, in both replicates (recomputed)
[1] = compound: C#Cc1cccc(Nc2ncnc3cc(OCCOC)c(OCCOC)cc23)c1 [erlotinib]
Summary of the method: (§1)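 Log-two fold change in thermal stability relative to solvent controls is reported from duplicates. For each sample, crude K562 extract from dounce-homogenised pellets in PBS pH 7.4 with 1 mM MgCl2, at 1 mg/mL protein, was treated with 10 μM compound for 30 min. Aliquots heated for 3 min across 48°C-58°C were pooled, brought to 0.5% NP-40 at 4°C and cleared at 21,000xg for 90 min. The supernatant was quantified by TMTpro 16plex LC-MS/MS with channel sums equalised.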

[2] = compound: C/C(=N\NC(=O)C1=CC(=CC=C1)S(=O)(=O)N2CCOCC2)/C3=C(C=CC(=C3)Cl)O
Summary of the method: as §1

[3] = compound: C1=CC(=CC=C1C2=NC3=C(N2)C=C(C=C3)C(=O)N)OC4=CC=C(C=C4)Cl
Summary of the method: as §1

[4] = compound: C1=CC2=C(C=CC(=C2)/C=C\3/C(=O)NC(=NCC4=CC=CS4)S3)N=C1
Summary of the method: as §1

[5] = compound: C1=CC2=NC=CN=C2C=C1/C=C/3\C(=O)NC(=O)S3
Summary of the method: as §1

[6] = compound: C1=CC=C(C=C1)C2=NC(=C(N2)C3=CC=NC=C3)C4=CC(=C(C=C4)Cl)O
Summary of the method: as §1

[7] = compound: C1=CC=C2C(=C1)C3=NNC4=CC=CC(=C43)C2=O
Summary of the method: as §1

[8] = compound: C1CCN(C1)C(=O)NC2=CC=CC(=C2)NC3=NC=C(C(=N3)NCCC4=CN=CN4)Br
Summary of the method: as §1

[9] = compound: C1CN(CCC1(CC2=CC=C(C=C2)Cl)N)C3=NC=NC4=C3C=CN4
Summary of the method: as §1

[10] = compound: C1COCCN1CCN2C3=CC=CC=C3N=C2NC(=O)C4=CC(=CC=C4)[N+](=O)[O-] [IRAK-1-4 Inhibitor I]
Summary of the method: as §1

[11] = compound: C=CC(=O)N1CCC[C@@H](n2nc(-c3ccc(Oc4ccccc4)cc3)c3c(N)ncnc32)C1 [ibrutinib]
Summary of the method: as §1

[12] = compound: CC(=O)c1cnc2ccc(-c3cc(Cl)c(O)c(Cl)c3)nc2c1N[C@H]1CC[C@H](CN(C)C)CC1
Summary of the method: as §1

[13] = compound: CC(C)(C)Cn1c(N)nc2ccc(-c3[nH]c(C(C)(C)C)nc3-c3ccc(F)cc3)nc21 [ralimetinib]
Summary of the method: as §1

[14] = compound: CC(C)(O)CC(=O)NCCn1ccc2ncnc(Nc3ccc(Oc4cccc(C(F)(F)F)c4)c(Cl)c3)c21
Summary of the method: as §1

[15] = compound: CC(C)C1=C2N=C(C=C(N2N=C1)NCC3=CC=CC=C3)NCCCCCCN
Summary of the method: as §1

[16] = compound: CC1=C(C(CC(=O)N1)C2=CC=C(C=C2)C(F)(F)F)C(=O)NC3=C(C=C4C(=C3)C=NN4)F
Summary of the method: as §1

[17] = compound: CC1=C(C2=C(C=C1)C(=O)C3=CC=CC=C3N2CCCN)C
Summary of the method: as §1

[18] = compound: CC1=C(C=C(C=C1)NC(=O)C2=CC(=CC=C2)C(C)(C)C#N)NC3=CC4=C(C=C3)N=CN(C4=O)C
Summary of the method: as §1

[19] = compound: CC1=C(C=C(C=C1)NC(=O)C2=CC(=CC=C2)N(C)C)NC(=O)C3=CC=C(C=C3)O
Summary of the method: as §1

[20] = compound: CC1=CC=C(C=C1)SC2=C3C=C(SC3=CN=C2)C(=O)N
Summary of the method: as §1

Measured: log2 fold change

RNPS1 (UniProt Q15287)
Sequence of UniProt Q15287 (Q15287 whole entry, looked up): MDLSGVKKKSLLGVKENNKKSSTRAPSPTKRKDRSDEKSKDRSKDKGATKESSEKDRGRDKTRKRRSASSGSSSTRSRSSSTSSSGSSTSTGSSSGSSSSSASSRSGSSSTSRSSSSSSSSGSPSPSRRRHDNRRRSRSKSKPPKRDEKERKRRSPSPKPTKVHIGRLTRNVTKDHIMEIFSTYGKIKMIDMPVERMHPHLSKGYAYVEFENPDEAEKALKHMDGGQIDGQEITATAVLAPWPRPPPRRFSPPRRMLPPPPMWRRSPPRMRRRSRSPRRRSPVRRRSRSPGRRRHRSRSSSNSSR
inactive: [1] -0.008 | [2] -0.105 | [3] 0.025 | [4] -0.151 | [5] -0.005 | [6] -0.006 | [7] 0.027 | [8] -0.016 | [9] -0.073 | [10] 0.023 | [11] 0.04 | [12] 0.042 | [13] 0.007 | [14] 0.006 | [15] 0.005 | [16] 0.138 | [17] 0.003 | [18] -0.057 | [19] -0.032 | [20] -0.032

RASA2 (UniProt Q15283)
inactive: [1] 0.016 | [2] -0.001 | [3] -0.054 | [4] -0.071 | [5] -0.028 | [6] 0.018 | [7] -0.069 | [8] -0.024 | [9] 0.028 | [10] -0.003 | [11] 0.034 | [12] -0.011 | [13] 0.006 | [14] -0.038 | [15] 0.014 | [16] 0.023 | [17] 0.004 | [18] 0.033 | [19] 0.019 | [20] -0.013

RAP1GAP isoform 4 (UniProt P47736)
Sequence of UniProt P47736 (P47736 whole entry, looked up): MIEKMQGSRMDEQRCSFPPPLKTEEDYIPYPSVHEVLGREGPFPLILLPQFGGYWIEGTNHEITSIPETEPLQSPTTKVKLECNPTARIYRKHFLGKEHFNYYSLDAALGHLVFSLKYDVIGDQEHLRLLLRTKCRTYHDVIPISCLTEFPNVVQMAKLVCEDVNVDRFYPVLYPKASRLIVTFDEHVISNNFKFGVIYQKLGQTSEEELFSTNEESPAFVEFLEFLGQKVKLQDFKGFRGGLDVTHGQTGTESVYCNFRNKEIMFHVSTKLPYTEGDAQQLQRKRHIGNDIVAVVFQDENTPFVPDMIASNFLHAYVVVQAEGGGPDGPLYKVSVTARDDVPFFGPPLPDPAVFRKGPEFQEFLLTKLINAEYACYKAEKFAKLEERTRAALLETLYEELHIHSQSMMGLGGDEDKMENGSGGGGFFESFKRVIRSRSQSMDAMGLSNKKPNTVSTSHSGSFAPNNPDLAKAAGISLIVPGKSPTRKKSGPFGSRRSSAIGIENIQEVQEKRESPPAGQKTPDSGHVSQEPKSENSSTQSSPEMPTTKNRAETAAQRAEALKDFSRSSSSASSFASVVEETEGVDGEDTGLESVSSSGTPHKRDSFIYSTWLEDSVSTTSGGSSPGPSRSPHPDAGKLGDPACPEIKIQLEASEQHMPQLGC
inactive: [1] 0.087 | [2] -0.028 | [3] -0.011 | [4] -0.018 | [5] -0.019 | [6] -0.012 | [7] -0.005 | [8] 0.02 | [9] 0.056 | [10] 0.041 | [11] -0.024 | [12] 0.018 | [13] 0.068 | [14] -0.037 | [15] 0.051 | [16] 0.003 | [17] -0.008 | [18] 0.056 | [19] -0.009 | [20] -0.012

RNF149 (UniProt Q8NC42)
Sequence of UniProt Q8NC42 (Q8NC42 whole entry, looked up): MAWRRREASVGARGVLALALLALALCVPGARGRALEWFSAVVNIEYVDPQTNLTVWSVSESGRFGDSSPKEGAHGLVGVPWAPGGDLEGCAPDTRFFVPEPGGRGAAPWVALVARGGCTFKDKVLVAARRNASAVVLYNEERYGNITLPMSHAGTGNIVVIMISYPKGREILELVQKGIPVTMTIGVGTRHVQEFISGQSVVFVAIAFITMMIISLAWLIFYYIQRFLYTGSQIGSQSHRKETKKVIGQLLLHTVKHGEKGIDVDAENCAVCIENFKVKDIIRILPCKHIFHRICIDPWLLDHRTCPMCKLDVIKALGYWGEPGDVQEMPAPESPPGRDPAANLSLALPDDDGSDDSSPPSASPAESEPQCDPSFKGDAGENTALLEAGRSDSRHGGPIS
inactive: [1] -0.044 | [2] -0.03 | [3] 0.003 | [4] -0.046 | [5] 0.135 | [6] -0.021 | [7] -0.031 | [10] 0.068 | [11] 0.04 | [12] 0.023 | [13] 0.044 | [14] -0.041 | [15] -0.005 | [16] -0.021 | [17] 0.001 | [18] -0.014 | [19] 0.113 | [20] 0.06

RETSAT (UniProt Q6NUM9)
Sequence of UniProt Q6NUM9 (Q6NUM9 whole entry, looked up): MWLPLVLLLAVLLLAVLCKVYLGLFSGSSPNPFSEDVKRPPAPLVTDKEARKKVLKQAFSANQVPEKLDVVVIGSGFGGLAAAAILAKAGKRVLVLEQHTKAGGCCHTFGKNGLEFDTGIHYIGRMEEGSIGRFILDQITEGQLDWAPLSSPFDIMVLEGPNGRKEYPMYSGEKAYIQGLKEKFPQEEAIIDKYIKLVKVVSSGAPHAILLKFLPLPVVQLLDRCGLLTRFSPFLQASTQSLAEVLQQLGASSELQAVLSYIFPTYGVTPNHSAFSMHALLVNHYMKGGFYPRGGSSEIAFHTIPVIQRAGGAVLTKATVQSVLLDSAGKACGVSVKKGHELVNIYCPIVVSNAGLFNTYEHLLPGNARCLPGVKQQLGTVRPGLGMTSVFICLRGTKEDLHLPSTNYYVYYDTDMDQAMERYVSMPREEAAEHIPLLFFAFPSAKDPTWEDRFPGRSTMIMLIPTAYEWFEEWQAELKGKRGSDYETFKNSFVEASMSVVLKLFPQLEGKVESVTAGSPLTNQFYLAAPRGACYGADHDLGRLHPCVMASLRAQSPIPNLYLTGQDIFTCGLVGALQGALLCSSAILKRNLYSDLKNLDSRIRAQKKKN
inactive: [1] -0.092 | [2] 0.054 | [3] 0.026 | [4] 0.021 | [5] -0.092 | [6] -0.004 | [7] -0.152 | [8] -0.077 | [9] -0.052 | [10] 0.148 | [11] -0.091 | [12] 0.073 | [13] -0.057 | [14] -0.134 | [15] 0.07 | [17] -0.113 | [18] 0.226 | [19] -0.015 | [20] -0.24

SAR1B (UniProt Q9Y6B6)
Sequence of UniProt Q9Y6B6 (Q9Y6B6 whole entry, looked up): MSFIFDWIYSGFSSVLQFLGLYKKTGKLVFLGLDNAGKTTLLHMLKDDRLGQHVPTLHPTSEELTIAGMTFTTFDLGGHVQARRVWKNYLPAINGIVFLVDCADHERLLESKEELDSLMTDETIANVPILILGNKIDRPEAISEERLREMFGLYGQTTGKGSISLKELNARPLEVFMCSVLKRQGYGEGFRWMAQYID
inactive: [1] -0.143 | [2] 0.011 | [3] 0.042 | [4] -0.046 | [5] -0.065 | [6] -0.045 | [7] 0.029 | [8] -0.126 | [9] 0.025 | [10] 0.041 | [11] 0.02 | [12] -0.094 | [13] 0.045 | [14] -0.032 | [15] 0.093 | [16] 0.154 | [17] -0.018 | [18] 0.026 | [19] -0.065 | [20] 0.077

RAD54L2 (UniProt Q9Y4B4)
Sequence of UniProt Q9Y4B4 (Q9Y4B4 whole entry, looked up): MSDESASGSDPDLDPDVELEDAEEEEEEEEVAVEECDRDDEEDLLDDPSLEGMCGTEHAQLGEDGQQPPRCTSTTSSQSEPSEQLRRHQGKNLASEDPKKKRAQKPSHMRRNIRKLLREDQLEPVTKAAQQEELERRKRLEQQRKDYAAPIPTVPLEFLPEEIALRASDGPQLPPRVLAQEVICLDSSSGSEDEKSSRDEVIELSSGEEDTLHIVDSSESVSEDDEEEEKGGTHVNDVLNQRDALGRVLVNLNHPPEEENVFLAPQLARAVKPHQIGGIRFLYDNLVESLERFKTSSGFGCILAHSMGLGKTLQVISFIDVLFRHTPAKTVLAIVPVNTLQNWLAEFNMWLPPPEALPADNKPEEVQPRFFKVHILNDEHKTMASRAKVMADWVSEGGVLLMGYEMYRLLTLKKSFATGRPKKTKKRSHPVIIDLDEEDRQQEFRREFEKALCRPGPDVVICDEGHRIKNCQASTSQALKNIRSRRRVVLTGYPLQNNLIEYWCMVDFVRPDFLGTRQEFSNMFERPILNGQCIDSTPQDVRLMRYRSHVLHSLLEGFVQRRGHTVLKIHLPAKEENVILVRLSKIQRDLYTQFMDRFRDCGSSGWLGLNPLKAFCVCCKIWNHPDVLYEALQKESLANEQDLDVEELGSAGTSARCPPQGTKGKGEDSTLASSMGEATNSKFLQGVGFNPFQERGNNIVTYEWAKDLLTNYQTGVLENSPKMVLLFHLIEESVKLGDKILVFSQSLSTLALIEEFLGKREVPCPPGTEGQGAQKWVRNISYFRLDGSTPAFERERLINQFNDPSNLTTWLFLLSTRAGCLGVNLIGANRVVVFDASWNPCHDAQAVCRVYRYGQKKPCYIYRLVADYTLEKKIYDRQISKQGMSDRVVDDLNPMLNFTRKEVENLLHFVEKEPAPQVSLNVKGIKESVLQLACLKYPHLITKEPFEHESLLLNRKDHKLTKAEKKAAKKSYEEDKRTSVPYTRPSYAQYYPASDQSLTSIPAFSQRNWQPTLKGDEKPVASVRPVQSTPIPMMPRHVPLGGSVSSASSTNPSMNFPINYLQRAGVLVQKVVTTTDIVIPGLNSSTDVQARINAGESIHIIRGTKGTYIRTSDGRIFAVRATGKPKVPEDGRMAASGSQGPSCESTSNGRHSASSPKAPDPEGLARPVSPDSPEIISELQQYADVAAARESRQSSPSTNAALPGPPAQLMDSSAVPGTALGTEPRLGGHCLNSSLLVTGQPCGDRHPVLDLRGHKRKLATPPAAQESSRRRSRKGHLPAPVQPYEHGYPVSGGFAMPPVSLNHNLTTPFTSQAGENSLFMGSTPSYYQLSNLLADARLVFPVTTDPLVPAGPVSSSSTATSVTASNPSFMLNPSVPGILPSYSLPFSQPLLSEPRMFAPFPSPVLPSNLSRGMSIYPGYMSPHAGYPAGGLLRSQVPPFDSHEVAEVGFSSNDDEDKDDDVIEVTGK
inactive: [1] 0.186 | [2] -0.176 | [3] -0.103 | [4] -0.035 | [5] -0.135 | [7] 0.002 | [8] -0.046 | [9] 0.055 | [11] -0.005 | [12] 0.23 | [15] -0.073 | [16] 0.131 | [17] -0.051 | [18] 0.031 | [20] 0.094

SERINC3 (UniProt Q13530)
Sequence of UniProt Q13530 (Q13530 whole entry, looked up): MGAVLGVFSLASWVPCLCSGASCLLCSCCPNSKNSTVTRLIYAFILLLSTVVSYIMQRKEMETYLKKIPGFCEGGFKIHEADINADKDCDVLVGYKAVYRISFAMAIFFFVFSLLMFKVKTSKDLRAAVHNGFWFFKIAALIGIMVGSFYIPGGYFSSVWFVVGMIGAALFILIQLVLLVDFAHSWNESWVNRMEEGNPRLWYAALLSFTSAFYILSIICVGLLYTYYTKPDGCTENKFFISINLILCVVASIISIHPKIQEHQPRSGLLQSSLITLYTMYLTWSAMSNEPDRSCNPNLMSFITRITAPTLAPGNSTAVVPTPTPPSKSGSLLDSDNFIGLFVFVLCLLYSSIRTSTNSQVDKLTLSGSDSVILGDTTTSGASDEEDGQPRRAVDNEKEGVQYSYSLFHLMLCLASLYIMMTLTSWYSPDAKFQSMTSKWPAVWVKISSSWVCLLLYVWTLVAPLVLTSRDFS
inactive: [1] 0.068 | [2] 0.145 | [3] 0.065 | [4] 0.073 | [5] 0.021 | [6] -0.02 | [7] -0.101 | [8] -0.03 | [9] 0.024 | [10] 0.018 | [11] 0.06 | [12] -0.082 | [13] 0.01 | [14] -0.003 | [15] -0.016 | [16] -0.012 | [17] -0.055 | [18] 0.049 | [19] -0.042 | [20] -0.011

RXRB isoform 3 (UniProt P28702)
Sequence of UniProt P28702 (P28702 whole entry, looked up): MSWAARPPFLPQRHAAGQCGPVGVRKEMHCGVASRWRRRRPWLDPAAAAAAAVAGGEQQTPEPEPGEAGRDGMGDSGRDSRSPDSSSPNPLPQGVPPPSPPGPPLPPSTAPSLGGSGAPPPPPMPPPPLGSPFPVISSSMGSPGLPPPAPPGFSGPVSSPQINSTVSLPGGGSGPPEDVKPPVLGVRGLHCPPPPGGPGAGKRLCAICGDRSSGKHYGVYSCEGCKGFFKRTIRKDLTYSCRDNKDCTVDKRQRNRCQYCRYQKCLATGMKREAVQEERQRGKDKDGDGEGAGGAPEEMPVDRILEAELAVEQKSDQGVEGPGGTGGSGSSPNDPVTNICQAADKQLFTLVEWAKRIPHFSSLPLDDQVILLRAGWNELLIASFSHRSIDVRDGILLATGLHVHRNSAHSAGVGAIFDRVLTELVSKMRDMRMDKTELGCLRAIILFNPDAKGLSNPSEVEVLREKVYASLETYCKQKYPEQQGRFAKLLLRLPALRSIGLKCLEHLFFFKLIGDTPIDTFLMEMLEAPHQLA
inactive: [1] -0.025 | [2] 0.006 | [3] -0.038 | [4] -0.014 | [5] 0.051 | [7] -0.039 | [8] 0.011 | [9] -0.015 | [11] 0.047 | [12] -0.037 | [15] 0.106 | [16] 0.026 | [17] -0.005 | [18] 0.011 | [20] -0.109

RCAN1 (UniProt P53805)
Sequence of UniProt P53805 (P53805 whole entry, looked up): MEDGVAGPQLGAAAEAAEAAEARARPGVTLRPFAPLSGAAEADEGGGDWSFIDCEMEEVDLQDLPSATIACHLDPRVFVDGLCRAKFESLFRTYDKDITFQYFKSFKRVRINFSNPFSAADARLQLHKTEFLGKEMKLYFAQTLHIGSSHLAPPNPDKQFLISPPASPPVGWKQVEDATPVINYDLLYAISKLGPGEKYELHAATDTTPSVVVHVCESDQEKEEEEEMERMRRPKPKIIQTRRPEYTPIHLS
inactive: [1] 0.06 | [2] -0.206 | [3] -0.033 | [4] -0.018 | [5] -0.04 | [6] 0.008 | [7] 0.045 | [8] -0.095 | [9] 0.016 | [10] -0.024 | [11] -0.019 | [12] 0.003 | [13] -0.004 | [14] 0.012 | [15] 0.002 | [16] 0.026 | [17] -0.027 | [18] 0.085 | [19] -0.02 | [20] 0.02

RALGAPB (UniProt Q86X10)
inactive: [1] 0.024 | [2] -0.047 | [3] 0.051 | [4] 0.018 | [5] 0 | [6] -0.038 | [7] -0.074 | [8] -0.008 | [9] 0.049 | [10] 0.033 | [11] 0.066 | [12] -0.002 | [13] 0.033 | [14] -0.038 | [15] 0.003 | [16] -0.048 | [17] 0.029 | [18] 0.065 | [19] 0.032 | [20] 0.01
